Laboratory results taken from PubChem BioAssay AID1159580 (chemical genetic matrix, 2015).
“And” between values parts separate entries of the source, which are not always exact repeats. Identical values can stand only once. Screen size: about 5,500 compounds; about 2,000 (36%) were called active. Another 18% or so got no clear call; they are omitted. No stated cut-off is given here; in the data, active means normalized growth mostly below about 0.91 (no sharp cut-off); inconclusive means no clear call, values can overlap the other calls; inactive means mostly above about 0.92. The list shows a part of the results.

Test: chemical genetic growth profiling, strain panel (AID 1159580);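 further: tested at 20 µM; growth read once vehicle control cultures reached saturation at 30 °C; 1 = growth at the plate median or of vehicle wells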
Settings: growth OD

Measured: normalized growth

CC(C)NCC(O)c1cc(O)cc(O)c1 (centres undefined)
inactive: S. cerevisiae deletion strains, locus YJR043C, strain POL32, stronger effect = lower value 1.02 | S. cerevisiae deletion strains, locus YJR066W, strain TOR1, stronger effect = lower value 0.916 | S. cerevisiae deletion strains, locus YKL009W, strain mrt4, stronger effect = lower value 0.967 | S. cerevisiae deletion strains, locus YKL068W, stronger effect = lower value 0.989 | S. cerevisiae deletion strains, locus YKL085W, strain MDH1 (second series), stronger effect = lower value 0.979 | S. cerevisiae deletion strains, locus YKL085W, strain MDH1, stronger effect = lower value 0.979 | S. cerevisiae deletion strains, locus YKL160W, strain elf1, stronger effect = lower value 0.983 | S. cerevisiae deletion strains, locus YKL190W, strain CNB1, stronger effect = lower value 0.989 | S. cerevisiae deletion strains, locus YKR001C, strain vps1, stronger effect = lower value 1.02 | S. cerevisiae deletion strains, locus YKR026C, strain gcn3, stronger effect = lower value 1 | S. cerevisiae deletion strains, locus YKR091W, strain srl3, stronger effect = lower value 0.986 | S. cerevisiae deletion strains, locus YLL001W, strain dnm1, stronger effect = lower value 0.951 | S. cerevisiae deletion strains, locus YLL026W, stronger effect = lower value 0.999 | S. cerevisiae deletion strains, locus YLL041C, strain sdh2, stronger effect = lower value 0.99 | S. cerevisiae deletion strains, locus YLR027C, strain aat2, stronger effect = lower value 0.998 | S. cerevisiae deletion strains, locus YLR039C, strain RIC1, stronger effect = lower value 0.995 | S. cerevisiae deletion strains, locus YLR058C, strain SHM2, stronger effect = lower value 0.994 | S. cerevisiae deletion strains, locus YLR102C, strain apc9, stronger effect = lower value 0.994 | S. cerevisiae deletion strains, locus YLR113W, strain HOG1, stronger effect = lower value 0.972 | S. cerevisiae deletion strains, locus YLR221C, strain rsa3, stronger effect = lower value 0.983 | S. cerevisiae deletion strains, locus YLR258W, strain gsy2, stronger effect = lower value 0.993 | S. cerevisiae deletion strains, locus YLR262C, strain YPT6 (second series), stronger effect = lower value 0.972 | S. cerevisiae deletion strains, locus YLR262C, strain YPT6, stronger effect = lower value 0.98 | S. cerevisiae deletion strains, locus YLR268W, strain sec22, stronger effect = lower value 1.01 | S. cerevisiae deletion strains, locus YLR320W, strain mms22, stronger effect = lower value 0.984 | S. cerevisiae deletion strains, locus YLR330W, strain CHS5, stronger effect = lower value 0.998 | S. cerevisiae deletion strains, locus YLR342W, strain FKS1 (second series), stronger effect = lower value 1.01 | S. cerevisiae deletion strains, locus YLR342W, strain FKS1, stronger effect = lower value 0.987 | S. cerevisiae deletion strains, locus YLR357W, strain rsc2, stronger effect = lower value 0.974 | S. cerevisiae deletion strains, locus YLR370C, strain arc18, stronger effect = lower value 0.975 | S. cerevisiae deletion strains, locus YLR371W, strain rom2, stronger effect = lower value 1 | S. cerevisiae deletion strains, locus YLR384C, strain iki3, stronger effect = lower value 0.993 | S. cerevisiae deletion strains, locus YLR418C, strain cdc73, stronger effect = lower value 0.984 | S. cerevisiae deletion strains, locus YML016C, strain PPZ1, stronger effect = lower value 1.01 | S. cerevisiae deletion strains, locus YML032C, strain rad52, stronger effect = lower value 1.01 | S. cerevisiae deletion strains, locus YML120C, strain ndi1, stronger effect = lower value 0.965 | S. cerevisiae deletion strains, locus YML124C, strain tub3, stronger effect = lower value 1 | S. cerevisiae deletion strains, locus YMR058W, strain fet3, stronger effect = lower value 0.996 | S. cerevisiae deletion strains, locus YMR078C, strain ctf18, stronger effect = lower value 0.988 | S. cerevisiae deletion strains, locus YMR125W, strain sto1, stronger effect = lower value 0.971 | S. cerevisiae deletion strains, locus YMR129W, stronger effect = lower value 0.992 | S. cerevisiae deletion strains, locus YMR205C, strain PFK2, stronger effect = lower value 0.955 | S. cerevisiae deletion strains, locus YMR223W, strain ubp8, stronger effect = lower value 0.975 | S. cerevisiae deletion strains, locus YMR231W, strain pep5, stronger effect = lower value 0.998 | S. cerevisiae deletion strains, locus YMR307W, strain GAS1, stronger effect = lower value 1.04 | S. cerevisiae deletion strains, locus YNL067W, strain RPL9B, stronger effect = lower value 0.995 | S. cerevisiae deletion strains, locus YNL071W, strain lat1, stronger effect = lower value 0.98 | S. cerevisiae deletion strains, locus YNL128W, strain TEP1, stronger effect = lower value 0.967 and 0.965 | S. cerevisiae deletion strains, locus YNL153C, strain GIM3, stronger effect = lower value 1.01 | S. cerevisiae deletion strains, locus YNL175C, strain NOP13, stronger effect = lower value 1 | S. cerevisiae deletion strains, locus YNL183C, strain NPR1, stronger effect = lower value 0.924 | S. cerevisiae deletion strains, locus YNL197C, strain WHI3, stronger effect = lower value 1.01 | S. cerevisiae deletion strains, locus YNL209W, strain ssb2, stronger effect = lower value 0.988 | S. cerevisiae deletion strains, locus YNL224C, strain SQS1, stronger effect = lower value 0.997 | S. cerevisiae deletion strains, locus YNL233W, strain BNI4, stronger effect = lower value 0.997 | S. cerevisiae deletion strains, locus YNL248C, strain rpa49, stronger effect = lower value 0.985 | S. cerevisiae deletion strains, locus YNL250W, strain rad50, stronger effect = lower value 0.979 | S. cerevisiae deletion strains, locus YNL271C, strain bni1, stronger effect = lower value 0.98 | S. cerevisiae deletion strains, locus YNL298W, strain CLA4, stronger effect = lower value 0.975 | S. cerevisiae deletion strains, locus YNL307C, strain MCK1, stronger effect = lower value 0.995 | S. cerevisiae deletion strains, locus YNL322C, strain KRE1 (second series), stronger effect = lower value 0.986 | S. cerevisiae deletion strains, locus YNR049C, strain mso1, stronger effect = lower value 0.993 | S. cerevisiae deletion strains, locus YNR052C, strain pop2, stronger effect = lower value 0.987 | S. cerevisiae deletion strains, locus YOL012C, strain htz1 0.863 | S. cerevisiae deletion strains, locus YOL147C, strain pex11, stronger effect = lower value 0.992 | S. cerevisiae deletion strains, locus YOR001W, strain rrp6, stronger effect = lower value 0.994 | S. cerevisiae deletion strains, locus YOR061W, strain CKA2, stronger effect = lower value 1 | S. cerevisiae deletion strains, locus YOR069W, strain VPS5, stronger effect = lower value 0.996 | S. cerevisiae deletion strains, locus YOR070C, strain gyp1, stronger effect = lower value 0.993 | S. cerevisiae deletion strains, locus YOR080W, strain dia2, stronger effect = lower value 1 | S. cerevisiae deletion strains, locus YOR083W, strain WHI5 (second series), stronger effect = lower value 1 | S. cerevisiae deletion strains, locus YOR083W, strain WHI5, stronger effect = lower value 0.96 | S. cerevisiae deletion strains, locus YOR106W, strain vam3, stronger effect = lower value 0.976 | S. cerevisiae deletion strains, locus YOR136W, strain idh2, stronger effect = lower value 0.997 | S. cerevisiae deletion strains, locus YOR144C, strain elg1, stronger effect = lower value 1.01 | S. cerevisiae deletion strains, locus YOR184W, strain ser1, stronger effect = lower value 0.991 | S. cerevisiae deletion strains, locus YOR231W, strain MKK1, stronger effect = lower value 0.97 | S. cerevisiae deletion strains, locus YOR265W, strain rbl2, stronger effect = lower value 0.994 | S. cerevisiae deletion strains, locus YOR270C, strain vph1, stronger effect = lower value 0.98 | S. cerevisiae deletion strains, locus YOR290C, strain snf2, stronger effect = lower value 0.929 | S. cerevisiae deletion strains, locus YOR316C, strain cot1, stronger effect = lower value 0.993 | S. cerevisiae deletion strains, locus YPL051W, strain arl3, stronger effect = lower value 0.989 | S. cerevisiae deletion strains, locus YPL055C, strain LGE1, stronger effect = lower value 1.02 | S. cerevisiae deletion strains, locus YPL078C, strain atp4, stronger effect = lower value 0.967 | S. cerevisiae deletion strains, locus YPL106C, strain sse1, stronger effect = lower value 0.978 | S. cerevisiae deletion strains, locus YPL240C, strain hsp82, stronger effect = lower value 0.984 | S. cerevisiae deletion strains, locus YPL241C, strain CIN2, stronger effect = lower value 0.996 | S. cerevisiae deletion strains, locus YPL256C, strain CLN2, stronger effect = lower value 0.953 | S. cerevisiae deletion strains, locus YPR119W, strain clb2, stronger effect = lower value 0.984 | S. cerevisiae deletion strains, locus YPR141C, strain kar3, stronger effect = lower value 0.976 | S. cerevisiae deletion strains, locus YPR163C, strain tif3, stronger effect = lower value 0.991 | S. cerevisiae deletion strains, locus YPR167C, strain met16, stronger effect = lower value 0.991 | S. cerevisiae deletion strains, strain wtn01, stronger effect = lower value 0.998 | S. cerevisiae strains, strain wild type, stronger effect = lower value 1.01
